# From the supplement of paper PMC12494721
# Structures can show the parent of a compound that is named as a salt.
# What was measured:
# Conditions in all cases: incubation time: 27 h, anaerobic, 37 °C;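 for the amine columns active = adjusted P below 0.05 in both replicates with a change the same way and a mean fold change under 0.8 or over 1.25; inactive = the rest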
# [1] = system: Clostridium sporogenes DSM 1664; experiment: growth (OD595) fold change vs plate DMSO controls (fold change (ratio)); higher = more growth
# Summary of the method: (§1)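 Each value is the mean of 2 biological replicates, and fold changes above 1.5 were set to NA. The underlying readings were taken at 595 nm from shaken anaerobic mGAM cultures in 96-well plates after 27 h at 37 °C. They were blank-subtracted, corrected for compound background using 20 µM compound solutions in water, and converted to OD with a calibration factor of 5. Growth is the fold change relative to the median of the plate DMSO controls.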
# [2] = system: Escherichia coli IAI1; experiment: as above
# Summary of the method: as §1
# [3] = system: Klebsiella aerogenes DSM 30053; experiment: as above
# Summary of the method: as §1
# [4] = system: Ruminococcus gnavus DSM 108212; experiment: as above
# Summary of the method: as §1
# [5] = system: Klebsiella aerogenes DSM 30053; experiment: fold change of Histamine concentration vs plate DMSO controls (fold change (ratio)); higher = more amine produced, active = hit call of the paper (significant change in both replicates, either direction)
# Summary of the method: (§2)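 Each value is the fold change relative to DMSO-only wells on the same plate. Four gut bacterial strains were grown anaerobically in mGAM at 37 °C for 27 h in 80 µL wells, starting at OD 0.1 before a 1:1 dilution, with compounds at 20 µM final (sweeteners 50 µM). Whole cultures were extracted with cold acetonitrile/methanol containing 0.1% formic acid, centrifuged, and amines were quantified by LC–triple-quadrupole MS (dynamic MRM) against external calibration curves with within-batch drift correction. Values are means of 2 biological replicates.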
# [6] = system: Clostridium sporogenes DSM 1664; experiment: fold change of Tryptamine concentration vs plate DMSO controls (fold change (ratio)); higher = more amine produced, active = hit call of the paper (significant change in both replicates, either direction)
# Summary of the method: as §2
# [7] = system: Ruminococcus gnavus DSM 108212; experiment: as above
# Summary of the method: as §2
# [8] = system: Escherichia coli IAI1; experiment: fold change of Putrescine concentration vs plate DMSO controls (fold change (ratio)); higher = more amine produced, active = hit call of the paper (significant change in both replicates, either direction)
# Summary of the method: as §2
# [9] = system: Klebsiella aerogenes DSM 30053; experiment: as above
# Summary of the method: as §2
# [10] = system: Escherichia coli IAI1; experiment: fold change of Cadaverine concentration vs plate DMSO controls (fold change (ratio)); higher = more amine produced, active = hit call of the paper (significant change in both replicates, either direction)
# Summary of the method: as §2
# [11] = system: Klebsiella aerogenes DSM 30053; experiment: as above
# Summary of the method: as §2
# [12] = system: Ruminococcus gnavus DSM 108212; experiment: fold change of 2-Phenylethylamine concentration vs plate DMSO controls (fold change (ratio)); higher = more amine produced, active = hit call of the paper (significant change in both replicates, either direction)
# Summary of the method: as §2
Compound,growth [1],growth [2],growth [3],growth [4],fold change of Histamine concentration [5],fold change of Tryptamine concentration [6],fold change of Tryptamine concentration [7],fold change of Putrescine concentration [8],fold change of Putrescine concentration [9],fold change of Cadaverine concentration [10],fold change of Cadaverine concentration [11],fold change of 2-Phenylethylamine concentration [12]
Cc1ncc([N+](=O)[O-])n1CCO [Metronidazole] (20 µM),0.00188,1.04,1.02,0.0847,0.975 (inactive),0.011 (active),0.0917 (active),0.94 (inactive),1.05 (inactive),0.997 (inactive),1.1 (inactive),0.0796 (active)
Nc1nc2[nH]cnc2c(=S)[nH]1 [Tioguanine] (20 µM),1.3,0.969,1.09,0.899,1 (inactive),1.03 (inactive),1.01 (inactive),0.623 (active),0.987 (inactive),0.871 (inactive),0.998 (inactive),0.998 (inactive)
CN(C)CCN(Cc1cccs1)c1ccccn1 [Methapyrilene hydrochloride] (20 µM),1.04,1,1,1.2,0.994 (inactive),1.02 (inactive),1.05 (inactive),0.892 (inactive),0.993 (inactive),1.18 (inactive),0.985 (inactive),1.08 (inactive)
O=C(c1ccccc1)c1ccc2n1CCC2C(=O)O (stereo not drawn) [Ketorolac tromethamine] (20 µM),0.909,1.04,0.976,0.993,1.04 (inactive),1.08 (inactive),1.03 (inactive),1.15 (inactive),1.03 (inactive),1.07 (inactive),0.995 (inactive),0.994 (inactive)
COc1cnc(NS(=O)(=O)c2ccc(N)cc2)nc1 [Sulfameter] (20 µM),0.997,0.976,0.981,1.35,1.01 (inactive),0.945 (inactive),1.03 (inactive),1.01 (inactive),0.996 (inactive),1.03 (inactive),0.987 (inactive),1.01 (inactive)
OC[C@H]1O[C@@H](O[C@@H]2[C@@H](CO)OC(O)(CO)[C@H]2O)[C@H](O)[C@@H](O)[C@H]1O (mixture of isomers) [Lactulose] (50 µM),1.06,0.906,1.01,0.977,1.01 (inactive),0.98 (inactive),1 (inactive),0.955 (inactive),1.02 (inactive),1.05 (inactive),0.994 (inactive),0.98 (inactive)
Cn1c(=O)c2c(ncn2CC2OCCO2)n(C)c1=O [Doxofylline] (20 µM),1.05,0.975,0.973,1.18,1.08 (inactive),1.05 (inactive),1.06 (inactive),0.999 (inactive),1.01 (inactive),1 (inactive),0.993 (inactive),1.1 (inactive)
CN1C(C(=O)Nc2ccccn2)=C(O)c2sccc2S1(=O)=O [Tenoxicam] (20 µM),1.03,1.04,0.975,1.18,1.07 (inactive),1.01 (inactive),1.01 (inactive),1.05 (inactive),1.01 (inactive),1.01 (inactive),0.977 (inactive),0.959 (inactive)
CCCN(CCC)CCc1cccc2c1CC(=O)N2 [Ropinirole hydrochloride] (20 µM),1.07,0.95,0.961,1.02,1.08 (inactive),1 (inactive),1 (inactive),0.952 (inactive),1.02 (inactive),0.978 (inactive),0.986 (inactive),1.02 (inactive)
CCCCC(CC)CNC(=N)NC(=N)NCCCCCCNC(=N)NC(=N)NCC(CC)CCCC (stereo not drawn) [Alexidine dihydrochloride] (20 µM),0.294,0.938,0.967,0.624,1.11 (inactive),0.172 (active),0.0418 (active),1.08 (inactive),1.02 (inactive),1.12 (inactive),0.999 (inactive),0.0355 (active)
CN1CCCC(CC2c3ccccc3Sc3ccccc32)C1 (stereo not drawn) [Metixene hydrochloride] (20 µM),1.02,0.988,1.02,1.25,0.998 (inactive),1.06 (inactive),0.807 (inactive),0.956 (inactive),1.02 (inactive),0.999 (inactive),1.01 (inactive),0.88 (inactive)
CC(C)(C)NCC(O)CSc1nc(-c2ccc(C(N)=O)s2)cs1 (stereo not drawn) [Arotinolol hydrochloride] (20 µM),1.07,1.02,1.02,1.01,1.01 (inactive),1.01 (inactive),1.05 (inactive),0.978 (inactive),1 (inactive),0.928 (inactive),0.989 (inactive),1.1 (inactive)
CC1(C)S[C@@H]2[C@H](NC(=O)C3(N)CCCCC3)C(=O)N2[C@H]1C(=O)O [Cyclacillin] (20 µM),0,1,1.02,0.0834,0.87 (inactive),0.0132 (active),0.0795 (active),0.887 (inactive),0.993 (inactive),1.36 (active),1 (inactive),0.0578 (active)
O=c1[nH]c(=O)n([C@H]2C[C@H](O)[C@@H](CO)O2)cc1C(F)(F)F [Trifluridine] (20 µM),1.14,1.04,0.99,0.913,1.09 (inactive),1.02 (inactive),1.07 (inactive),0.948 (inactive),0.972 (inactive),1.04 (inactive),0.975 (inactive),1.11 (inactive)
CC(Cc1cccc(C(F)(F)F)c1)NCCOC(=O)c1ccccc1 (stereo not drawn) [Benfluorex] (20 µM),1.08,0.988,0.966,0.795,1.02 (inactive),0.988 (inactive),0.786 (active),1.06 (inactive),1 (inactive),0.975 (inactive),0.99 (inactive),0.797 (inactive)
Cc1cccc(C)c1NC(=O)C(C)N (stereo not drawn) [Tocainide hydrochloride] (20 µM),0.909,1.02,0.994,1.06,1.06 (inactive),1.01 (inactive),1.02 (inactive),1.03 (inactive),1 (inactive),0.983 (inactive),0.976 (inactive),1.05 (inactive)
O=P(O)(O)C(O)(Cc1cccnc1)P(=O)(O)O [Risedronic acid monohydrate] (20 µM),1.08,1.12,1,0.913,1.05 (inactive),1.04 (inactive),1.04 (inactive),1.2 (inactive),1.02 (inactive),0.97 (inactive),1.01 (inactive),1.07 (inactive)
Cc1ccccc1C(OCCN(C)C)c1ccccc1 (stereo not drawn) [Orphenadrine hydrochloride] (20 µM),0.998,1.02,0.938,1.09,0.902 (inactive),1.34 (inactive),1.07 (inactive),1.07 (inactive),0.895 (inactive),1.04 (inactive),1.03 (inactive),1.16 (inactive)
Clc1cccc(Cl)c1NC1=NCCN1 [Clonidine hydrochloride] (20 µM),0.856,0.984,0.989,0.99,1.04 (inactive),0.953 (inactive),1.09 (inactive),0.995 (inactive),1.01 (inactive),0.996 (inactive),0.992 (inactive),1.08 (inactive)
CO/N=C1\CN(c2nc3c(cc2F)c(=O)c(C(=O)O)cn3C2CC2)CC1CN (stereo not drawn) [Gemifloxacin mesylate] (20 µM),0.00381,0.0388,0.126,0.376,0.0873 (active),0.0398 (active),0.148 (active),0.735 (inactive),0.66 (inactive),0.223 (active),0.992 (inactive),0.159 (active)
CNc1ncnc2c1ncn2[C@@H]1O[C@H](CO)[C@@H](O)[C@H]1O [N6-methyladenosine] (20 µM),1.05,0.994,1.02,0.955,1.03 (inactive),1.03 (inactive),1.04 (inactive),1 (inactive),0.992 (inactive),0.987 (inactive),1 (inactive),1.01 (inactive)
CCc1cccc(CC)c1NC(=O)CN(CC(=O)O)CC(=O)O [Etifenin] (20 µM),1.08,1,1.08,1.1,0.925 (inactive),1.02 (inactive),0.951 (inactive),0.998 (inactive),1 (inactive),0.987 (inactive),1.02 (inactive),0.924 (inactive)
CCOc1cc(N)c(Cl)cc1C(=O)NCC1CN(Cc2ccc(F)cc2)CCO1 (stereo not drawn) [Mosapride] (20 µM),1.14,0.963,0.978,1.08,1.05 (inactive),1.03 (inactive),0.938 (inactive),0.985 (inactive),1.02 (inactive),0.998 (inactive),0.992 (inactive),0.936 (inactive)
CN1CCN2c3ncccc3Cc3ccccc3C2C1 (stereo not drawn) [Mirtazapine] (20 µM),1.09,1.01,1,1.11,0.963 (inactive),1.12 (inactive),1.06 (inactive),0.964 (inactive),0.983 (inactive),0.984 (inactive),1.02 (inactive),1.04 (inactive)
